Results on 40 compounds are retold here after PubChem BioAssay (EPA / NIEHS).

The structures appear in SMILES notation. Calls of active or inactive are those of the source. How the source made its calls: active means hit-call score of the fitted dose curve at least 0.9, where 1 is the maximum; inactive means score below 0.9.

As usually defined, the AC50 is the midpoint of the concentration-response curve, whichever way the signal moves.

Read-out in this assay: TIMP metallopeptidase inhibitor 1 (TIMP1), TIMP1 (gene 7076)
Briefly: BSK_hDFCGF_TIMP1: BioMAP Diversity Plus: hDFCGF Assay for TIMP metallopeptidase inhibitor 1 (TIMP1) Biomarker Activity (AID 2283062). The settings on record: primary human foreskin fibroblasts; actives raise or lower the signal. The protocol:
BSK_hDFCGF is a cell-based, multiplexed-readout assay that uses foreskin fibroblast, a human skin primary cell, with measurements taken at 24 hours after chemical dosing in a 96-well plate.BSK_hDFCGF_TIMP1 is an assay component measured in the BSK_hDFCGF assay. It measures TIMP-1 antibody related to regulation of gene expression using ELISA technology.Data from the assay component BSK_hDFCGF_TIMP1 was analyzed into 1 assay endpoint. This assay endpoint, BSK_hDFCGF_TIMP1, was analyzed with bidirectional fitting relative to DMSO as the negative control and baseline of activity. Using a type of binding reporter, gain or loss-of-signal activity can be used to understand changes in the signaling as they relate to the gene TIMP1. Furthermore, this assay endpoint can be referred to as a primary readout, because this assay has produced multiple assay endpoints where this one serves a signaling function. To generalize the intended target to other relatable targets, this assay endpoint is annotated to the protease inhibitor intended target family, where the subfamily is metalloproteinase inhibitor.
The levels of cell surface (or secreted, indicated by the prefix "s") biomarker endpoints were measured by ELISA. Overt cytotoxicity to cells in confluent adherent cultures (all systems other than the BT system) was assessed by measuring total protein levels using sulforhodamine B (SRB) staining in parallel cultures at the time of biomarker measurements, indicated as SRB endpoints. For proliferation assays for adherent cell types, individual cell types are cultured at sub-confluence and relative cell numbers quantified by SRB staining at time points optimized for each system (48 h: 3C and CASM3C systems; 72 h: BT and HDF3CGF systems; 96 h: SAg system). SRB was performed by staining cells with 0.1% SRB after fixation with 10% TCA and reading wells at 560 nm.Viability and proliferation of PBMC (T cells) was quantified by Alamar Blue reduction for the SAg and BT systems. For PBMC viability (referred to as PBMC Cytotoxicity within the assay endpoint names), cells were plated (75,000/well in a 96-well plate) and then chemical samples added for 1 h before addition of activators, SEB and TSST-1 (20 ng/mL final concentration each). Cells were incubated for 90 h. Then, Alamar Blue (20 uL/well) (Invitrogen, Cat DAL1100) was added for 6 h, and the plates were read with a fluorescence microplate reader at 546/580 nm (excitation/emission). For PBMC proliferation, cells were plated and activated as above but incubated for only 16 h prior to addition of Alamar Blue. Plates were read after 6 h.
As for `CN/C(=N\[N+](=O)[O-])NCc1cnc(Cl)s1`, the result was inactive.
Turning to `CCOP(=S)(OCC)Oc1nc(Cl)n(C(C)C)n1`, the outcome was inactive.
For the compound `CCNP(=S)(OC)O/C(C)=C/C(=O)OC(C)C` (stereo not given), the result was inactive.
On to `CCOC(=O)C(C)OC(=O)c1cc(Oc2ccc(C(F)(F)F)cc2Cl)ccc1[N+](=O)[O-]` (stereo not given), for which the outcome was inactive.
Take `Nc1c(Cl)c(F)nc(OCC(=O)O)c1Cl`: the outcome was inactive.
Still for that read-out and setting: then `COC(=O)N(C(=O)N1CO[C@@]2(C(=O)OC)Cc3cc(Cl)ccc3C2=N1)c1ccc(OC(F)(F)F)cc1`, with “inactive”; and `CCN(CC)C(=O)C(C)Oc1cccc2ccccc12` (stereo not given), with “inactive”.
As to `CC(C)Nc1nc(Cl)nc(NC(C)C)n1`, the result was inactive.
Still for that read-out and setting: then `CS(=O)(=O)c1cc(C(F)(F)F)ccc1C(=O)c1cnoc1C1CC1`, with “inactive”; and `CC1(C)CCC(=Cc2ccc(Cl)cc2)C1(O)Cn1cncn1` (stereo not given), with “inactive”; and `COC(=O)c1c(C(F)F)nc(C(F)(F)F)c(C2=NCCS2)c1CC(C)C`, with “inactive”.
The same measure, in the same setting: in the case of `CCOP(=O)(OCC)Oc1nc(Cl)c(Cl)cc1Cl` it was “inactive”.
On the same count and under the same terms, then `COCC(C)N(C(=O)CCl)c1c(C)csc1C` (stereo not given), with “inactive”.
As to `O=C(Nc1ccccc1-c1ccc(Cl)cc1)c1cccnc1Cl`, the outcome was inactive.
For the compound `CC(C)(C)C(=O)C(Oc1ccc(Cl)cc1)n1cncn1` (stereo not given), the outcome was inactive.
For `O=C1C2CC=CCC2C(=O)N1SC(Cl)(Cl)Cl` (stereo not given), the result was inactive.
As for `Cc1ccc(N=CN(C)C=Nc2ccc(C)cc2C)c(C)c1`, the AC50 is 31 µM (active).
Turning to `CC(C)N1C(=O)c2ccccc2NS1(=O)=O`, the AC50 was 3.97 µM (active).
The same measure, in the same setting: in the case of `OC(c1ccc(Cl)cc1)(c1ccc(Cl)cc1)C(Cl)(Cl)Cl` it was 11.4 µM (active).
Consider `COP(=S)(OC)Oc1ccc([N+](=O)[O-])c(C)c1`, for which the outcome was inactive.
Regarding `Cc1c(COC(=O)[C@@H]2[C@H](/C=C(\Cl)C(F)(F)F)C2(C)C)cccc1-c1ccccc1`, the outcome was inactive.
Same read-out and setting: then `CC(C)N1C(=O)N(c2ccccc2)CSC1=NC(C)(C)C`, with “inactive”.
On the same count and under the same terms, then `Cc1cc(C)nc(Nc2ccccc2)n1`, with “inactive”.
On the same count and under the same terms, then `CCCCC(O)(Cn1cncn1)c1ccc(Cl)cc1Cl` (stereo not given), with “inactive”.
As to `Cc1cnc(C2=NC(C)(C(C)C)C(=O)N2)c(C(=O)O)c1` (stereo not given), the outcome was inactive.
Regarding `CC1(C)C(C=C(Cl)Cl)C1C(=O)OC(C#N)c1cccc(Oc2ccccc2)c1` (stereo not given), the result was inactive.
Take `CCCCC(C#N)(Cn1cncn1)c1ccc(Cl)cc1` (stereo not given): the result was inactive.
As for `CCOc1nc(F)cc2nc(S(=O)(=O)Nc3c(Cl)cccc3Cl)nn12`, the outcome was inactive.
As for `CCOc1cc(C(C)(C)C)ccc1C1COC(c2c(F)cccc2F)=N1` (stereo not given), the AC50 is 13.8 µM (active).
As to `COc1ccc(-c2ccccc2)cc1NNC(=O)OC(C)C`, the result was inactive.
Still for that read-out and setting: then `O=c1n(Cl)c(=O)n(Cl)c(=O)n1Cl`, with “inactive”.
As for `CCCN(CC)CC1COC2(CCC(C(C)(C)C)CC2)O1` (stereo not given), the AC50 is 3.97 µM (active).
In the case of `CC1(C)C(C(=O)OC(C#N)c2cccc(Oc3ccccc3)c2)C1(C)C` (stereo not given), the outcome was inactive.
On the same count and under the same terms, then `CCN(CC)c1nc(C)cc(OP(=S)(OC)OC)n1`, with “inactive”.
Take `COCc1cnc(C2=NC(C)(C(C)C)C(=O)N2)c(C(=O)O)c1` (stereo not given): the outcome was inactive.
As to `COc1cc(Cl)c(OC)cc1Cl`, the outcome was inactive.
On to `N#CN=C1SCCN1Cc1ccc(Cl)nc1`, for which the outcome was inactive.
For the compound `O=C(O)c1c(Cl)ccc2cc(Cl)cnc12`, the result was inactive.
Take `CCCCOCN(C(=O)CCl)c1c(CC)cccc1CC`: the AC50 was 13.7 µM (active).
Take `CC(C)Oc1cccc(NC(=O)c2ccccc2C(F)(F)F)c1`: the result was inactive.
